Assay results as given in PubChem BioAssay AID794 (The Scripps Research Institute Molecular Screening Center, 2007).
The other results are listed elsewhere or left out. Active and inactive are the calls of the source. Rule as the data show it: active = inhibition above about 19%; inactive = the rest.

Target: Focal adhesion kinase 1 (Homo sapiens) (UniProt Q05397)
Experiment: human PTK2 activity blockers, single-point recheck – biochemical, confirmation (AID 794)
Settings: FAK kinase biochemical inhibition assay; at 7 µM; hits give high values

Sequence of Focal adhesion kinase 1 (Homo sapiens) (Q05397 whole entry, looked up): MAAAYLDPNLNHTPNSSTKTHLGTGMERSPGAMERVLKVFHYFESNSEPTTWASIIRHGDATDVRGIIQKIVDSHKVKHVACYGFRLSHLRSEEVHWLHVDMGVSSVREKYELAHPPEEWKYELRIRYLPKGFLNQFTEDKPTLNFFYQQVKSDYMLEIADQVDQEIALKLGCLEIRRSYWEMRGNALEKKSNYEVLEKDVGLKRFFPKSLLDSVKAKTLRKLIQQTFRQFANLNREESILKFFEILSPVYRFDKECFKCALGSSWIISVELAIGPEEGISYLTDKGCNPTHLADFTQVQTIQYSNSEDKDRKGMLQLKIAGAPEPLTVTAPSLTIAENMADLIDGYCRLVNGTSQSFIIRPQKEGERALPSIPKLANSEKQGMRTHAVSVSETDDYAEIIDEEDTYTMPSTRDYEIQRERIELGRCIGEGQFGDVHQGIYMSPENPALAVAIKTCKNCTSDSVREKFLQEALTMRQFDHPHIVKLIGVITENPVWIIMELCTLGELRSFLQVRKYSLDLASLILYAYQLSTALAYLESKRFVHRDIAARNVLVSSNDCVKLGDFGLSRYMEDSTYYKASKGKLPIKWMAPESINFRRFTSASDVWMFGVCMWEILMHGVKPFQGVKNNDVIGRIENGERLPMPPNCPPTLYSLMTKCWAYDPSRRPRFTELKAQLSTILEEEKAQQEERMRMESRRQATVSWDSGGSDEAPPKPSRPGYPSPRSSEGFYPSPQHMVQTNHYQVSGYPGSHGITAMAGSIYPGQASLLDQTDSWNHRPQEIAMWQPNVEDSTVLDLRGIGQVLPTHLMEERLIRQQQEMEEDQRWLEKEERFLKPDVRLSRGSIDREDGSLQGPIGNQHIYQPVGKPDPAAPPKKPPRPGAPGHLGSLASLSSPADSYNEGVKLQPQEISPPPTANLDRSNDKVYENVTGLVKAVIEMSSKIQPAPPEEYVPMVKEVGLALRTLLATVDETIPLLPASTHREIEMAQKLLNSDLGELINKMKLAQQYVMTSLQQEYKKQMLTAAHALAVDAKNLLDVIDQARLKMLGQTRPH

Row | SMILES | inhibition
1 | CCN(CC)S(=O)(=O)c1cc([N+](=O)[O-])ccc1NNC(=O)Nc1ccccc1 | 19.2% (active)
2 | O=[N+]([O-])c1ccc(C=Nc2ccc(Cl)cc2Cl)s1 | 2.19% (inactive)
3 | Cn1c(CCN2CCCCCC2)nc2cc(NC(=O)Nc3ccccc3)ccc21 | 7.82% (inactive)
4 | COc1ccc(NC(=O)ON=C2c3ccccc3-c3ccccc32)cc1 | 6.77% (inactive)
5 | COC(=O)c1c(NC(=O)CSc2nncs2)sc2c1CCCCC2 | 10.8% (inactive)
6 | Nc1c(-c2ccc(F)cc2)cnc2ncnn12 | -3.73% (inactive)
7 | CC(=NCc1ccco1)C1=C(O)c2ccccc2C1=O | 15.2% (inactive)
8 | CCCOc1ccc(NC(=O)C2CCCNC2=O)cc1 (centres undefined) | -2.48% (inactive)
9 | Cc1ccc(-c2nn(C(C)(C)C)c3ncnc(N)c23)cc1 | 15.6% (inactive)
